The results in this text go back to PubChem BioAssay AID778 (Sanford-Burnham Center for Chemical Genomics, 2007).

Hit rate of the full screen: of about 96,000 compounds, about 20,000 (21%) were called active. A selection follows. A number with no mark means an inactive call.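 The calls were made as follows: active = CYP2C19 inhibition above a set limit at 5 µM in the primary screen (cut at about 50% in these data); inactive = the rest.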

In the assay the target is Cytochrome P450 2C19 (Homo sapiens) (UniProt P33261). The experiment in a line: blockers of cytochrome P450 2C19 activity – biochemical, luminescence, ADME assay, primary screen (AID 778).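 Also: plate controls were negative control wells for no effect and 2.5 mM tranylcypromine positive control for full effect.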 The following applies: CYP2C19 Supersomes, luciferin-H EGE luminescence, 30 min; at 5 µM; hits give high values.
Chain of Cytochrome P450 2C19 (Homo sapiens) (P33261 whole entry, looked up): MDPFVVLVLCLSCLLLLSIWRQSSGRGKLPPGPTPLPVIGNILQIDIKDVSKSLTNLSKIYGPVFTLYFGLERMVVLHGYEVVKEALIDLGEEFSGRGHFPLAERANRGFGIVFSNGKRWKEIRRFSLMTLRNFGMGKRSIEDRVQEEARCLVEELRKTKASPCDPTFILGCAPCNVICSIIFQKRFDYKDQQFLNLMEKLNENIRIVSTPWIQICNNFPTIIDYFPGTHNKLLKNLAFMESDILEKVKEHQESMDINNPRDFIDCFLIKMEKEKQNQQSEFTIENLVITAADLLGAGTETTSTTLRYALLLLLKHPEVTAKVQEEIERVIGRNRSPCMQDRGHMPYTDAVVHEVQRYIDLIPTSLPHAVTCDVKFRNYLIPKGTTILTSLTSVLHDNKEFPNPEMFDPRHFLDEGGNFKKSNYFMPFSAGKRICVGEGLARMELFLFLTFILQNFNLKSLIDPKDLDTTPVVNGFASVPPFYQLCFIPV
Take `COC(=O)C1=C(C)OC(N)=C(C#N)C1c1cc(OC)ccc1OC` (stereo unspecified): the inhibition is 53.3% (active).
In the case of `COc1ccc(-c2cc(C)nc3nc(N)nn23)cc1`, the inhibition was -16.3%.
Consider `COc1ccc(NC(=O)Cn2nnc(C(=O)NCCc3ccc(OC)c(OC)c3)c2N)cc1`, for which the inhibition is 4.1%.
For `COC(=O)c1sc(=S)n(-c2ccc(Cl)cc2)c1C`, the inhibition was 62.9% (active).
For the compound `Cc1cc(=O)oc2cc(OC(C)C(=O)Nc3ccc(N4CCOCC4)cc3)ccc12` (stereo unspecified), the inhibition is 27.5%.
With `CCn1ncc(C2=NOC(C(=O)N3CCN(c4ccccc4)CC3)C2)c1C` (stereo unspecified), the inhibition is -20.9%.
On to `Clc1ccc(-c2nnc(-c3ccccc3)nc2N2CCSCC2)cc1`, for which the inhibition is 72% (active).
Consider `C=CCNC(=O)CSc1nc2sc(C)c(C)c2c(=O)[nH]1`, for which the inhibition is 14.3%.
Take `CCCCCCNCCn1cnc2c(N)ncnc21`: the inhibition was -9.3%.
Then `Cc1cc(C)cc(OCC(=O)NNC(=O)c2cc3ccccc3oc2=O)c1`, with 5.4%; and `NC(=O)C1CCN(C2OC(=O)c3ccccc32)CC1` (stereo unspecified), with -2%.
On to `CCOC(=O)c1c(NC(C)=O)sc2c(O)c(Br)ccc12`, for which the inhibition was 3.8%.
For `CCOC(=O)CNC(=O)CSc1nnc(-c2cccc(OC)c2)n1CC`, the inhibition was 20.1%.
With `O=C(NCc1ccco1)c1cccn2c(=O)c3c4c(sc3nc12)CCCC4`, the inhibition was 45.2%.
`CCOC(=O)CSc1nnc(CNC(=O)c2cccs2)n1-c1cc(OC)ccc1OC`: the inhibition is 58.2% (active).
Regarding `CCCc1nc(N)nc2c1C(=O)CC(C)(C)C2`, the inhibition is 7.6%.
Take `COCCOC(=O)c1sc(=S)n(CCOC)c1N`: the inhibition was 47.6%.
As for `C=CCSC1=C(C#N)C(c2cc(Br)c(O)c(OC)c2)CC(=O)N1` (stereo unspecified), the inhibition was 67.5% (active).
In the case of `CC(C)Cc1nc(N2CCOCC2)c(C#N)c2c1CCC2`, the inhibition was 39.8%.
In the case of `O=c1c2ccccc2oc2nc3n(c(=O)c12)CCCS3`, the inhibition is 0.7%.
Turning to `CCC(=O)c1ccc(OCC(O)CN2CCN(c3cccc(C(F)(F)F)c3)CC2)cc1` (stereo unspecified), the inhibition is 25.5%.
With `CC(CCO)Nc1nc2c([nH]1)c(=O)n(C)c(=O)n2C` (stereo unspecified), the inhibition is 0.9%.
For the compound `COc1ccc(C(=O)Nc2ccc(F)cc2F)cc1`, the inhibition was 12.1%.
As for `CCOC(=O)C1CCN(C(=O)c2oc3ccc(S(=O)(=O)N4CCCCCC4)cc3c2C)CC1`, the figure is 40.4%; as for `CN=C1SC(CC(=O)Nc2ccc(C(=O)O)cc2)C(=O)N1C` (stereo unspecified), -4.9%; as for `CCCn1nnc2sc3c(c2c1=O)CCC(C)C3` (stereo unspecified), 28.3%.
In the case of `COc1ccc(-c2nnc(SCC(=O)NC3CCCCC3)o2)cc1OC`, the inhibition was 56.3% (active).
With `Cc1ccc(C2C(C#N)C(C#N)N3CCCN23)cc1` (stereo unspecified), the inhibition was -7.9%.
Turning to `CCOC(=O)c1csc(NC(=O)c2ccc(S(=O)(=O)N3CCCC3)cc2)n1`, the inhibition was -7%.
As for `CC(=O)c1c(C)[nH]c(C(=O)NCc2ccc(C)cc2)c1C`, the figure is 43.8%.
`COc1ccc(NC(=O)C(CC(C)C)NS(=O)(=O)c2ccc3c(c2)CCN3C(C)=O)cc1OC` (stereo unspecified): the inhibition was 31.2%.
Take `COc1ccc(CCNC(=O)c2cc3sccc3n2C)cc1OC`: the inhibition is 50.9% (active).
Regarding `Cn1c(=NC(=O)c2ccco2)sc2cccc(F)c21`, the inhibition is 21.9%.
On to `COC(=O)C(C(=O)Nc1cccc(C)n1)C1CCCCCC1` (stereo unspecified), for which the inhibition was 80.7% (active).
Then `CC1CCN(C(=O)CN(c2ccc(Oc3ccccc3)cc2)S(C)(=O)=O)CC1`, with 28.4%; and `CCC(C)NC(=O)c1c(N)n(/N=C/c2cccs2)c2nc3ccccc3nc12` (stereo unspecified), with 13.8%.
Consider `Cn1c(CCN2CCCCCC2)nc2cc(NC(=O)Nc3ccccc3)ccc21`, for which the inhibition was -3.4%.
Take `CCOC(=O)CC1=CC(=O)Nc2ccccc2N1`: the inhibition was 12.4%.
As for `O=C(NC(c1ccccc1)c1ccccc1)N1CCN(CCO)CC1`, the inhibition was 3.6%.
For the compound `O=C(NCc1ccco1)C1(c2ccc(Cl)cc2)CCCC1`, the inhibition was 39.8%.
On to `CCN(CC)S(=O)(=O)c1ccc(N(C)Cc2ccc(C(F)(F)F)cc2)nc1`, for which the inhibition is 85.1% (active).
Regarding `Cc1ccc(C(=O)Nc2ccc3c(c2)OCO3)cc1S(=O)(=O)N1CCCCC1`, the inhibition is 92.3% (active).
On to `Clc1cccc(-c2nc3nc4ccccc4nc3n2Cc2ccco2)c1`, for which the inhibition was 1.8%.
For `Cc1cc(=O)[nH]c(SCC(=O)N2c3ccccc3CC2C)n1` (stereo unspecified), the inhibition is 1.8%.
Consider `CCOc1ccccc1C(=O)NCc1ccco1`, for which the inhibition is 14.6%.
As for `CSCCC(C(=O)NC1=NCCS1)N1C(=O)c2ccccc2C1=O` (stereo unspecified), the figure is 17.5%.
As for `Cc1noc(C)c1C(=O)N(CC(=O)NC1CCCC1)Cc1ccccc1F`, the inhibition is -7.6%.
As for `Cc1nc(-c2ccccc2)sc1-c1nc(-c2ccccc2)ncc1S(=O)(=O)c1ccccc1`, the figure is 5.1%; as for `CC(N=Cc1nc(-c2ccccc2)oc1O)c1ccccc1` (stereo unspecified), 71.8% (active).
Turning to `CCOC(=O)/C(=C\c1ccc([N+](=O)[O-])cc1)C(=O)c1cc(C(C)=O)c(Nc2ccccc2)s1`, the inhibition was 62.8% (active).
As for `O=C1C=C(c2ccc(Cl)cc2)C(=O)N1Nc1ccccc1`, the figure is 19.7%.
As for `NNC(=O)C1CCCn2c1nc1sc3c(c1c2=O)CCCC3` (stereo unspecified), the figure is 12.4%; as for `CC(C)c1nc2ccc(C(=O)O)cc2[nH]1`, 12.1%.
In the case of `COc1ccc(CCNC(=O)c2cc(-c3ccc4c(c3)OCO4)on2)cc1OC`, the inhibition was -2.7%.
As for `COc1ccc(NC(=O)Cn2c(=O)n(Cc3ccco3)c(=O)c3ccccc32)cc1`, the inhibition is 15.9%.
Regarding `O=C(C(c1ccccc1)c1ccccc1)N1CCN(CC(O)COc2ccccc2)CC1` (stereo unspecified), the inhibition is 41.9%.
Then `CCOC(=O)C1CCc2nc3ccccc3c(=O)n21` (stereo unspecified), with 17.8%; and `Cc1cccc(N2C(=O)C3C(c4ccccc4)OC4(C(=O)c5ccccc5C4=O)C3C2=O)c1` (stereo unspecified), with -10.6%.
Consider `Cc1ccccc1NC(=O)c1ccccc1`, for which the inhibition is -2%.
Turning to `CCS(=O)(=O)N1CCN(C(=O)c2cccs2)CC1`, the inhibition was 56.5% (active).
As for `CC(C)NC(=O)CSc1ccccc1C(=O)NCc1ccc2c(c1)OCO2`, the figure is 33.8%; as for `Cc1ccc2c(c1)N(C(=O)CCC(=O)N1CCc3ccccc3C1)CCO2`, 39.4%; as for `CC(C)CNC(=O)COC(=O)/C=C/c1ccccc1[N+](=O)[O-]`, 2.4%.
As for `Cn1c(=N)n(CC(O)c2ccccc2)c2ccccc21` (stereo unspecified), the figure is -12.3%; as for `O=C(CSCc1ccccc1Cl)NNC(=O)c1ccccc1`, 40.1%; as for `CCOC(=O)N1CCN(C(=O)CN(c2ccc(C)c(C)c2)S(=O)(=O)c2ccccc2)CC1`, 63.2% (active).
